Assay outcomes from PubChem.
An excerpt weighted towards active compounds, which were near 19% of everything screened.
DT40 TDP1 no CPT: qHTS for Inhibitors of human tyrosyl-DNA phosphodiesterase 1 (TDP1): qHTS in cells in absence of CPT; DT40 Tdp1-/- hTDP1 cells, no CPT, ATP luminescence, 48 h; Potency, µM (doses to about 46.2 µM), actives largely listed as inhibitors; actives 15% (n = 420,000); also: nearly all actives have a fitted effect of over 55% in size
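Seeded 400 DT40-hTDP1 cells/well (vehicle DMSO, no 20 nM CPT); pinned compounds; ≥48 hr at 37 °C; CellTiter-Glo luminescence as viability measure.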
Giardia killer: Giardia lamblia killing; Giardia lamblia trophozoite viability; activity change, % at 7.66 µM, hits read low; actives 0.15% (n = 340,000); in the data active = activity change below about -80%; inconclusive = between about -30% and that limit;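 also: parasites exposed to compound for two days anaerobically before the ATP read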
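Media and compound were dispensed first, then trophozoites at 100 cells/well; plates sat 48 hrs at 37 deg C without oxygen before ATP luminescence reagent was added and read after 15-30 min at room temperature.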
TDP1 cell CPT: DT40-hTDP1 cell growth loss with CPT; chicken DT40 Tdp1-/-;hTDP1 cells + 20 nM CPT, ATP luminescence, 48 h; Potency, µM (titrated, usually from 46.2 µM), most hits filed as inhibitors; actives 12% (n = 420,000); also: nearly all actives have a fitted effect of over 55% in size
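Chicken DT40 Tdp1-/- cells stably complemented with human TDP1 were seeded at 400 cells/well in medium containing 20 nM camptothecin, exposed to pin-transferred compounds, and grown at 37 °C for at least 48 hr. Viability was read as ATP luminescence.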
TDP1 block: TDP1 (human) enzyme inhibition; Q9NUW8; recombinant TDP1, AlphaScreen DNA substrate cleavage; Potency, µM (top dose mostly 130 µM), most hits filed as inhibitors; actives 0.28% (n = 350,000); AID 485290; also: nearly all actives have a fitted effect of over 40% in size
Target sequence (Q9NUW8 whole entry, looked up): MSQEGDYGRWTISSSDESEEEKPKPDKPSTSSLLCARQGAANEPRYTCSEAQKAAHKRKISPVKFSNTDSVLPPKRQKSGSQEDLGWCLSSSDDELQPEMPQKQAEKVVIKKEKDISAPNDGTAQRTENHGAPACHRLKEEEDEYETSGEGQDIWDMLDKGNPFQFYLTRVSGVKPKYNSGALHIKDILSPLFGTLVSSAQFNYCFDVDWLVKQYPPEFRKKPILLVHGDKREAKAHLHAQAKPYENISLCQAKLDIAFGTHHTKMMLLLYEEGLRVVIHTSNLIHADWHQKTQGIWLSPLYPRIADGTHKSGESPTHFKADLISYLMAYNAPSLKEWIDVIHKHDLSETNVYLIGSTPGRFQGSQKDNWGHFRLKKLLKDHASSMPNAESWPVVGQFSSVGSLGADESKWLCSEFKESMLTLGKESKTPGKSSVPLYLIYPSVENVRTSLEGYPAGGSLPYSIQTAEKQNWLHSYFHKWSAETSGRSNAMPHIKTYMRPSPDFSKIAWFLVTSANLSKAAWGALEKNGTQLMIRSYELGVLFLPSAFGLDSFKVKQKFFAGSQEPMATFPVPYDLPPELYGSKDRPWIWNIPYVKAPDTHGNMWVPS
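Recombinant E. coli-expressed Tdp1 (1 nM) preincubated with compound 15 min at RT, then 5'-biotin/3'-phosphotyrosine-FITC DNA substrate (15 nM) added for 5 min. AlphaScreen beads (10 ug/ml) added, 10 min RT; tyrosine-FITC cleavage read as signal loss.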
ELG1 repair inh: blocks ELG1-dependent DNA repair in HEK293T cells; Potency, µM (titrated, usually from 46.1 µM), hits mostly inhibitors; actives 2.3% (n = 330,000); HEK293T ELG1-luciferase reporter, luminescence, 16 h; DNA damage induced by 5-fluorouridine; also: nearly all actives have a fitted effect of over 55% in size
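Cells (2,000 per well) received 5-fluorouridine plus test compound or DMSO and were incubated 16 hr at 37 °C, 5% CO2. Luciferase activity was read by luminescence 30 min after ONE-Glo addition; signal suppression marked inhibition of damage-induced ELG1 function.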
IL-1B inflam inh: inhibitors of inflammasome signaling (IL-1 beta secretion). actives 4.7% (n = 360,000). activity change, % at 57.5 µM. THP-1 LPS/ATP IL-1B secretion, AlphaLISA, 16 h; stronger effect = lower value; in the data active = activity change below about -50%; inconclusive = mostly about -30% to -49%
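Secreted IL-1B measured by AlphaLISA bead assay after 16 h compound exposure of THP-1 cells; compounds (final up to 57.5 uM) added 1 h before LPS (250 ng/mL) and ATP (1.25 mM) stimulation; lower signal means less secretion.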
Hits are given with their value; – = inactive; ? = inconclusive; · = not tested or not shown; [ ] = remark or other dose. Unless noted, calls follow the shape of the dose curve; as a rule, active = well fitted curve in the direction sought with a large enough effect; inconclusive = small, poorly fitted or top-dose-only effect, or another doubt; inactive = no such curve, though single readings can be large; an effect the other way counts as inactive or inconclusive.

SMILES	DT40 TDP1 no CPT	Giardia killer	TDP1 cell CPT	TDP1 block	ELG1 repair inh	IL-1B inflam inh
Cc1ccc(-n2nc(CO)c(C(=O)NCc3ccccn3)n2)cc1	–	·	–	–	·	·
COc1cc(C(c2nnnn2C(C)(C)C)N2CCN(c3nc4ccccc4s3)CC2)ccc1O (centres undefined)	12µM	–	15µM	–	–	–
C=Cc1ccc(Cn2c(=O)n(C)c(=O)c3sccc32)cc1	?	–	3.66µM	·	?	–
CCCCCCCCCS(=O)(=O)N/N=C/c1cccc([N+](=O)[O-])c1	–	–	–	–	–	–
CC(C)CCNC(=O)Cn1c(SCc2cccc(F)c2)nc2ccncc21	?	–	–	–	·	·
COc1ccc(C)cc1NC(=O)Cc1ccc(NC(=O)N2CCCCc3ccccc32)cc1	?	·	?	–	·	·
COC(=O)c1ccc(Cn2c(C)c(C(=O)NCc3ccc([N+](=O)[O-])cc3)sc2=O)o1	?	·	?	·	·	–
Cc1ccccc1-n1c(SCC(=O)O)nc2sc3c(c2c1=O)CCCC3	–	–	–	·	–	–
Cc1ccc(CN(Cc2ccco2)C(=O)c2cccc(C)c2)cc1	16µM	·	15µM	–	·	·
CCOc1ccc(S(=O)(=O)NCCC(=O)NC2CCN(Cc3ccccc3)CC2)cc1	–	–	–	·	–	–
O=C(C[C@H]1C/C=C\C[C@@H](Cc2ccc(F)cc2)C(=O)OC[C@H]2CCCN2C1=O)N[C@@H](CO)Cc1ccccc1	?	–	?	–	–	–
COc1ccc(C(=O)c2ccc(C)cc2)c(OC)c1OC	18.4µM	–	23.1µM	·	·	–
COc1cc(NC(=O)CSc2nc3nc(C)c(Cc4ccc(C)cc4)c(C)n3n2)cc(OC)c1	8.2µM	·	?	–	·	·
Cc1cc(N2C3CCC2CC(O)(c2ccc(F)cc2)C3)nc(-c2ccccc2)n1 (centres undefined)	?	–	?	–	?	-56.2
COc1ccccc1N1CCN(C(=O)c2ccc(CS(=O)c3ccccc3C)o2)CC1 (centres undefined)	13µM	·	12µM	–	·	·
COc1ccc(/C=N/N(C)C2=NS(=O)(=O)c3ccccc32)cc1	–	–	–	·	–	–
Cc1ccc(C(=O)N/N=C\c2ccc(-c3ccc(Cl)c(Cl)c3)o2)cn1	?	–	?	–	–	?
COc1ccc(OC)c(CCNC(=O)c2ccc3c(c2)N(Cc2ccc(C)cc2)CCS3)c1	23µM	·	?	–	·	·
CC(CNC(=O)CCS(=O)(=O)c1ccc2c(c1)NC(=O)CO2)c1ccccc1 (centres undefined)	–	–	–	–	–	–
CCCCc1nc2sc3c(=O)[nH]c(=S)[nH]c3c2c2c1CCC2	–	–	–	·	·	–
COCCNc1nc(NCc2ccccc2F)c2sccc2n1	18µM	·	18µM	·	·	–
COc1ccc(-c2ccc(/C=N/NC(=O)c3cccnc3)o2)c([N+](=O)[O-])c1	16µM	–	?	·	?	–
CCOC(=O)c1c(CS(=O)(=O)c2ccccc2)n(C)c2cc(Br)c(O)c(CN(C)C)c12	13µM	–	14.6µM	–	–	–
O=C1C=C(c2ccc3c(c2)oc2ccccc23)C[C@@H](c2ccc3c(c2)OCO3)C1	?	–	?	–	–	–
OCC1(Cc2ccccc2)CCN(C2CCN(c3ccccc3F)CC2)CC1	23µM	–	?	–	?	-85
SMILES	DT40 TDP1 no CPT	Giardia killer	TDP1 cell CPT	TDP1 block	ELG1 repair inh	IL-1B inflam inh
CCCCOc1ccc(C(=O)Nc2nnc3n2CCS3)cc1	?	·	?	–	·	·
Cc1cc(C)c2nc(N(CCCN(C)C)C(=O)c3ccc4c(c3)CCCC4)sc2c1	10.3µM	–	20.6µM	–	–	-77.8
Cc1ccc(CNC(=O)CNC(=O)[C@@H]2Cc3ccccc3CN2C(=O)OC(C)(C)C)cc1	?	–	–	–	–	–
CC1Cc2ccccc2N1C(=O)c1cc2sccc2n1Cc1ccc(F)cc1 (centres undefined)	16µM	–	?	–	–	–
Cc1c(C(=O)NCCC2=CCCCC2)sc2ncnc(N3CCCCC3C)c12 (centres undefined)	–	–	?	–	?	-80
CCOc1ccc(CCNC(=O)CCc2c(C)nc3c(-c4ccccc4)c(C)nn3c2C)cc1OCC	?	·	?	–	·	·
Cc1ccc(Cl)cc1N1CCN(C(c2cccnc2)c2nnnn2C2CCCCC2)CC1 (centres undefined)	?	–	?	–	–	-53
CC(C)C(NC(=O)c1ccc(C(C)(C)C)cc1)C(=O)Nc1cccc(S(N)(=O)=O)c1 (centres undefined)	–	–	–	–	–	-52
CCNc1nc(SC(C)C(=O)Nc2ccccc2)nc(N(C)C)n1 (centres undefined)	?	–	?	–	?	–
C[C@@H]1CN([C@@H](C)CO)C(=O)c2cc(C#Cc3cccc(F)c3)cnc2O[C@@H]1CN(C)CC1CCOCC1	?	·	16.4µM	·	·	?
Cc1ccc(OC(C)C(=O)N=Nc2c(O)[nH]c3ccc([N+](=O)[O-])cc23)cc1 (centres undefined)	?	–	?	–	–	–
CCOC(=O)/C(=C\Nc1ccc(OC(F)(F)F)cc1)Sc1ncc(C(F)(F)F)cc1Cl	12µM	–	16µM	–	?	–
CC(C)(C)C(=O)Oc1ccc(S(=O)(=O)Nc2ccccc2C(=O)NCC(=O)O)cc1	–	·	–	·	·	·
Cn1cc(C(CO)Cc2ccccc2)c2ccccc21 (centres undefined)	?	–	?	–	–	–
CC(C)NC(=O)C(c1ccccc1)N1Cc2ccccc2C1=O (centres undefined)	–	·	–	–	·	·
CCC(Sc1nc(N)cc(N)n1)C(=O)O (centres undefined)	–	–	–	–	?	–
COc1ccc(NC(=O)COC(=O)c2c3c(nc4ccccc24)CCCC3)cc1Cl	7.3µM	–	21µM	–	18µM	?
COc1cc2c(NC3CCN(C)CC3)nc(N3CCCCC3)nc2cc1OCCOCCN(C)C	?	·	11µM	·	·	·
CCN(C)C1CN(Cc2cn(Cc3cccc(Cl)c3)nn2)S(=O)(=O)C1 (centres undefined)	–	·	–	·	·	–
Cc1ccccc1C1(O)c2ccccc2-c2ccccc21	15µM	·	23µM	·	·	–
C#CC[N+](C)(C)CCCCCCCC	?	–	?	–	–	-54.3
Oc1ccc(C(c2nnnn2CCc2ccccc2)N2CCN(c3nc4ccccc4s3)CC2)cc1 (centres undefined)	13µM	–	16µM	·	?	-50
CCc1nn(CCCC(=O)N2CCN(c3cc(Cl)ccc3C)CC2)c(=O)c2cc3occc3n12	23.1µM	·	?	–	·	·
Cc1cc2c(s1)c1cnn(Cc3ccc(C)c(F)c3F)c(=O)c1n2C	·	·	·	–	·	·
COc1ccc(Nc2c(-c3ccc(C)o3)nc3cc(C)ccn23)cc1	12µM	·	15µM	–	·	·
O=C(c1cccc(N2C(=O)C3C4C=CC(C4)C3C2=O)c1)N1CCN(c2ccccc2)CC1 (centres undefined)	–	–	–	–	?	?
